AMA1 RON2 block = qHTS for Inhibitors of AMA1-RON; Towards Development of Antimalarial Drug Lead: Primary Screen; AID 720542, 2013; 0.2% of 360,000 active; AlphaScreen AMA1-biotinylated RON2 peptide binding; Plasmodium falciparum AMA1 (3D7) - RON2 peptide interaction; Potency, µM (highest dose often 58.2 µM), without a hit: top-dose activity change, negative = inhibition, hits mostly inhibitors;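 note: potency is the fitted concentration of half-maximal effect; 0% = vehicle wells and -100% = peptide control; nearly all actives have a fitted effect of over 45% in size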
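AMA1 (3D7) with his tag at 25 nM final met compounds first, then biotinylated RON2 peptide at 25 nM; detection used donor plus acceptor beads, 10 µg/mL apiece, read by AlphaScreen after 30 min at room temperature.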
HCV inhibitor = qHTS Assay for Inhibitors of Hepatitis C Virus (HCV) | Huh7.5.1 HCVcc-Cre infection, luciferase reporter, 44 h | Potency, µM (titrated, usually from 41.8 µM), inactives show at the top dose activity change, negative = inhibition, actives largely listed as inhibitors | 3.4% of 340,000 active | AID 651820, 2012; note: potency is the fitted concentration of half-maximal effect; % is set by controls: 0 for no effect and ±100 for the full control effect
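1,000 cells/well; 4 h culture; + compound; + HCVcc-Cre (~0.5 moi); 44 h; luciferase substrate, RT 15 min; read 15 sec.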
Shiga inhibitor = A qHTS for Small Molecule Inhibitors of Shiga Toxin; inhibition, % at 38.7 µM; 9.2% of 290,000 active; Vero cells, Shiga toxin protein synthesis inhibition reporter; AID 2315, 2010; in the data active = inhibition mostly above about 28%, no sharp cut-off; inactive = mostly below about 43%; note: 0% is about no effect
CHX counter = Cycloheximide Counterscreen for Small Molecule Inhibitors of Shiga Toxin; cell reporter, cycloheximide protein synthesis inhibition counterscreen; 12% of 300,000 active; max response, %; in the data active = max response mostly above about 13%, no sharp cut-off; inactive = mostly below about 14%; note: read at 38.3 µM for the half of the compounds with a filed dose; 0% is about no effect
Pf growth 96h = Primary qHTS for delayed death inhibitors of the malarial parasite plastid, 96 hour incubation; P. falciparum luciferase reporter growth, 96 h; Potency, µM (doses to about 28.7 µM), for the others: at the highest dose activity change, negative = inhibition, most hits filed as inhibitors; 6.9% of 320,000 active; AID 504834, 2011; note: potency is the fitted concentration of half-maximal effect; % is set by controls: 0 for no effect and ±100 for the full control effect
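Erythrocytes infected with luciferase-expressing P. falciparum were dispensed at 2% hematocrit and 0.05% parasitemia (final), then incubated with compounds 96 hours at 37 C in 5% CO2. Luminescence after detection reagent addition reported growth.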
Pf growth 48h = Primary qHTS for delayed death inhibitors of the malarial parasite plastid, 48 hour incubation. AID 504832, 2011. 5.9% of 310,000 active. Potency, µM (top dose mostly 28.7 µM), inactives show top-dose activity change, negative = inhibition, usual class: inhibitors. P. falciparum luciferase growth in erythrocytes, 48 h; note: potency is the fitted concentration of half-maximal effect; % is set by controls: 0 for no effect and ±100 for the full control effect
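Compounds are pin-transferred into medium, infected erythrocytes (2% hematocrit, 0.1% parasitemia final) are added, and plates sit one parasite generation at 37 C in 5% CO2. Detection reagent is then added and luminescence measured.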
An asterisk follows results filed as active; ? = inconclusive; · = no result given; + = active, no number; [ ] = dose if it differs, or a comment. Only some compounds are listed: those with a hit (about 21% of all), similar ones and a draw of the others. Unless noted, calls come from the whole dose curve; as a rule, active = well fitted curve in the direction sought with a large enough effect; inconclusive = small, poorly fitted or top-dose-only effect, or another doubt; inactive = no such curve, though single readings can be large; an effect the other way counts as inactive or inconclusive.

SMILES	AMA1 RON2 block	HCV inhibitor	Shiga inhibitor	CHX counter	Pf growth 96h	Pf growth 48h
O=S(=O)(c1ccccc1Br)N1CCC(O)(c2cccnc2)CC1	-1.7%	-2.2%	-20.6	-0.7	21.2%	-4.7%
Cc1ccc(NC(=O)c2ccc(Cl)c(S(=O)(=O)NCC3CCCO3)c2)c(O)c1 (centres undefined)	-3.9%	?	0.8	1.6	6.57µM*	?
O=C(NCc1ccccc1)C1=C[C@@H](c2ccccc2)C[C@@H](OCc2ccc(CO)cc2)O1	-4.4%	?	21.6	1.6	9.28µM*	?
Cc1ccc(NC(=O)Cc2cc(C(=O)O)c3ccccc3n2)c(C)c1	1.9%	12.6µM*	43.1	13.3	?	?
O=C(CSc1nnc(-c2ccccn2)o1)Nc1ccccc1	85.9%	-3.1%	64.9*	20.2	?	87.4%
CCCN1C(=O)c2ccccc2NC1c1ccc(OC)c(CSc2ccccn2)c1 (centres undefined)	4.6%	?	-9.8	0.9	10.4µM*	?
CSc1nnc2c3c4c(sc3c(=O)n(-c3ccccc3)n12)CC(C)(C)OC4	19.2%	15.4%	-3.8	-2.2	·	0.738µM*
Cc1cc(C)c2nc(N)sc2c1	1.8%	?	30.4	34.3*	?	-27.3%
CNC1CCc2cc(OC)c(OC)c(OC)c2-c2ccc(OC)c(=O)cc21 (centres undefined)	·	·	·	·	-28.5%	-18.3%
CCc1nc(-c2ccc(C)nc2OC)no1	-15.4%	22.5%	-1.2	7.8	-13.6%	4.1%
COc1cccc(C(=O)NCCC2=CCCCC2)c1OC	2.4%	5.0%	108.2*	33.4*	16.8%	72.2%
COc1ccc(Nc2ncnc3ccc(C)cc23)cc1	9.0%	-6.2%	-3.2	1.5	11.7µM*	?
OC1(c2ccc(OC(F)F)cc2)CSC(=Nc2cccnc2)N1C1CC1 (centres undefined)	-24.4%	31.6µM*	48.4	3.7	?	?
CCc1noc(C)c1C(=O)NNC(=O)COc1ccc(Br)cc1	70.7%	4.8%	5.2	-1.9	32.1%	?
O=c1nc2ccccn2c2ccc(S(=O)(=O)N3CCCCC3)cc12	13.1%	10.5%	-8.5	-1.8	6.57µM*	5.86µM*
COCCN1C(=O)/C(=C/c2ccc(N3CCCC3)cc2)SC1=S	-6.4%	-2.6%	31.7	-1.9	95.0%	6.5%
O=C(Nc1ccc2c(c1)OCO2)c1ccc(S(=O)(=O)NCC2CCCO2)cc1 (centres undefined)	-4.9%	-3.8%	-4.1	-2.5	·	-17.6%
CCOCCCN(Cc1ccco1)S(=O)(=O)c1csc(C(N)=O)c1	6.2%	10.9%	2.6	-1.6	13.1µM*	19.7%
COC(=O)C(C)Oc1ccc(-c2nccc(-c3ccc(F)cc3)n2)cc1 (centres undefined)	9.6%	-8.5%	25.7	-2.4	55.1%	-16.4%
COc1ccc(OCC(=O)Nc2cccc(OC)c2)cc1	-2.5%	9.1%	103.2*	42.3*	?	101.8%
COC(=O)CNC(=O)C1CCN(c2nc(C)cc(C)n2)CC1	-6.0%	9.4%	-3.6	-1.5	39.0%	-0.1%
COc1ccc(CNC(=O)C2CCN(S(=O)(=O)c3ccc4c(c3)CC(C)N4C(=O)C3CC3)CC2)cc1 (centres undefined)	-1.8%	?	2.7	-1.7	14.7µM*	?
Cc1ccc(C(C)C)c(OCC(=O)NCC(c2cccs2)N2CCOCC2)c1 (centres undefined)	-2.2%	?	·	·	10.4µM*	13.1µM*
O=C(c1cccc(S(=O)(=O)N2CCCCC2)c1)N1CCN(S(=O)(=O)c2ccc(F)cc2)CC1	0.9%	-24.7%	-9.3	-1.5	9.28µM*	·
O=C(Nc1cc([N+](=O)[O-])ccc1N1CCCC1)c1ccco1	1.1%	-17.8%	6.1	-0.9	19.5%	-15.1%
SMILES	AMA1 RON2 block	HCV inhibitor	Shiga inhibitor	CHX counter	Pf growth 96h	Pf growth 48h
COC(CNC(=O)c1ccc2c(c1)ncn2-c1ccc(F)c(F)c1)OC	-11.7%	30.9%	29.0	12.8	17.3%	3.8%
CCNc1nc(NC(C)C)nc(NC(C)(C)C)n1	-4.8%	?	3.2	9.1	?	3.29µM*
COCCNC(=O)C(OC(=O)c1ccco1)c1ccccc1F (centres undefined)	5.7%	7.8%	-7.4	-1.9	-9.1%	10.7%
CCOC(=O)c1c(NC(=O)C2CCCN(S(=O)(=O)c3ccccc3)C2)sc2c1CCCC2 (centres undefined)	0.0%	5.62µM*	12.1	-2.5	?	?
Cc1ccc(CNC(=O)CSc2nc3ccsc3c(=O)n2NC(=O)c2ccccc2)cc1	34.2%	-18.8%	31.7	2.9	36.8%	59.5%
CCCCc1nnc(SCC(=O)Nc2nccs2)n1CC	-9.5%	12.3%	-12.1	1.2	43.6%	-12.2%
COC(=O)C1CN(S(=O)(=O)c2cc(OC)ccc2OC)CCS1 (centres undefined)	-8.4%	1.3%	-3.1	-3.0	-0.2%	0.1%
COc1ccc(NC(=O)CN(C)C(=O)c2cc(-c3ccc(Cl)cc3)nc3ccccc23)cc1	0.0%	?	·	·	?	?
CC(=O)Nc1ccccc1NC(=O)c1cc(C)ccc1C	4.8%	0.7%	-5.5	-3.6	-35.2%[1.15 µM]	-6.3%
CC(C)NC(=O)N(C)C[C@H]1Oc2ccc(NC(=O)Nc3ccccc3)cc2C(=O)N([C@@H](C)CO)C[C@@H]1C	9.7%	9.4%	·	·	·	·
COc1cc2c(cc1OC)C(C)N(C(=O)c1cc3n(n1)C(C(F)(F)F)CC(c1ccco1)N3)CC2 (centres undefined)	?	?	22.8	3.0	·	6.57µM*
CC(C)(C)c1ccc(-c2noc(CNC(=O)c3ccco3)n2)cc1	-9.3%	-24.8%	37.3	31.7*	2.0%	?
CCn1cc(CN2CCC(C(=O)Nc3ccc(Oc4ccccc4F)cc3)CC2)c(C)n1	-13.3%	2.82µM*	-5.9	-1.2	?	?
C[C@H]1CN([C@@H](C)CO)C(=O)Cc2cc(NC(=O)Cn3cnnn3)ccc2O[C@H]1CN(C)Cc1ccncc1	11.8%	8.3%	·	·	·	·
CN(c1ccccc1)S(=O)(=O)c1ccc(C(=O)NCc2ccccn2)cc1	9.9%	3.4%	1.3	8.9	-1.3%	20.1%
Cc1ccc2nc(NC(=O)CN(C)S(=O)(=O)c3ccc(Br)s3)sc2c1	-7.3%	?	32.2	26.1*	9.28µM*	·
Cc1ccc(C(=O)Nc2nc(=O)n(C)s2)cc1	-8.9%	18.7%	72.8*	35.5*	108.2%	48.5%
O=C(/C=C/c1cccc([N+](=O)[O-])c1)NCCSc1ccccc1	-2.5%	-14.3%	14.8	17.1*	10.4µM*	?
COc1cc(N(C(C)=O)c2ccc(O)c(C(=O)O)c2)c2ncccc2c1	-15.6%	·	·	·	·	·
CN(CC1COc2ccccc2O1)C(=O)CCNS(=O)(=O)c1ccc(F)c(Cl)c1 (centres undefined)	-5.4%	·	·	·	·	·
COc1ccc(C(=O)O/N=C(/c2cccs2)C(C)(C)C)cc1	23.4%	0.2%	12.2	-0.9	37.5%	82.2%
COc1ccc(OC)c(-c2cc(C(=O)N3CCOCC3)no2)c1	6.9%	?	17.2	13.6*	-30.9%	38.1%
COCCOC(=O)N1CCCCC1c1cc(C(=O)Nc2cccc3c2CCCC3)no1 (centres undefined)	-8.5%	·	·	·	·	·
